# Screening results: PubChem BioAssay, National Center for Advancing Translational Sciences (NCATS)
# FBPA coupling cs – qHTS Assay for Inhibitors of Fructose-1,6-bisphosphate Aldolase from Giardia Lamblia: Coupling assay counterscreen | coupling enzyme system counterscreen, AmpLite Red fluorescence | activity change, negative = inhibition, % at 58.2 µM, hits read low | actives 0.67% (n = 290,000); in the data active means activity change below about -30%
#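 Compounds tested against the coupling enzymes alone at 57.5 uM final; readout was AmpLite Red fluorescence (525/598 nm) after 20 min at RT.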
# ELG1 repair inh – qHTS screen for small molecules that inhibit ELG1-dependent DNA repair in human embryonic kidney (HEK293T) cells expressing luciferase-tagged ELG1. actives 2.3% (n = 330,000). Potency, µM (series often up to 46.1 µM), for inactives: top-dose activity change, negative = inhibition, hits mostly inhibitors. AID 504467, 2011. HEK293T ELG1-luciferase reporter, luminescence, 16 h; DNA damage induced by 5-fluorouridine; further: potency means the concentration at half of the fitted maximal effect; nearly all actives have a fitted effect of over 55% in size
#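 Luminescence from the luciferase reporter, measured 30 min after ONE-Glo reagent at room temperature, was the read-out. Beforehand, 2,000 cells per well were exposed for 16 hr at 37 °C to 5-fluorouridine together with compound or vehicle.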
# Giardia kill – Small Molecules that selectively kill Giardia lamblia: qHTS; Giardia lamblia trophozoite viability; actives 0.15% (n = 340,000); activity change, % at 7.66 µM, hits read low; in the data active means activity change below about -80%; inconclusive means between about -30% and that limit;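 further: parasites exposed to compound for two days anaerobically before the ATP read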
#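 Trophozoites 100 cells/well + cpd; 48 hrs, 37 deg C, anaerobic. ATPLite 1-Step added, 15-30 min RT, luminescence read (ATP-based viability).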
# Sfp inh – qHTS Assay for Inhibitors of Bacillus subtilis Sfp phosphopantetheinyl transferase (PPTase). 4'-phosphopantetheinyl transferase ffp (Bacillus subtilis), Q9F4F7. Biochemical Sfp PPTase activity, qHTS. Potency, µM, without a hit: largest response in the series, negative = inhibition, usual class: inhibitors. AID 1490, 2009. actives 3.5% (n = 310,000);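 further: the enzyme is Sfp with the accession as filed and its product quenches rhodamine fluorescence; potency means the concentration at half of the fitted maximal effect; 0% = enzyme reaction without inhibitor and -100% = no enzyme wells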
#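 Buffer: 50 mM Hepes-Na pH 7.6, 10 mM MgCl2, 0.01% Nonidet P-40, 0.01% BSA. Enzyme 15 nM, pre-exposed to compound 15 min; substrates then added and fluorescence change tracked over 30 min.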
# * = called active by the depositor; u = inconclusive; x = no result given. Only some compounds are listed: those with a hit (about 5.5% of all), similar ones and a draw of the others. Unless noted, the call rests on the fitted dose curve; in most records, active means well fitted curve in the direction sought with a large enough effect; inconclusive means small, poorly fitted or top-dose-only effect, or another doubt; inactive means no such curve, though single readings can be large; an effect the other way counts as inactive or inconclusive. Unless noted, on the % scale 0 is the no-effect control and ±100 the full control effect.
SMILES,FBPA coupling cs,ELG1 repair inh,Giardia kill,Sfp inh
CCOC(=O)C1=C(C)c2ccccc2N(S(=O)(=O)C(F)(F)F)C1C(=O)OCC (stereo not given),-1,3%,-12,20%
CC1=C(C(=O)Nc2ccccc2)C(c2ccco2)NC(=O)N1 (stereo not given),x,x,-12,x
Cc1cc(NC(=O)c2coc(=O)c(Br)c2)ccc1C(C)C,5,u,-11,12%
Cc1oc(-c2cc(F)ccc2F)nc1CN1CCC(C(=O)N2CCOCC2)CC1,x,7%,1,15%
CCCCn1c(N)c(N(CCC(C)C)C(=O)COC(=O)/C=C/c2ccc(F)cc2)c(=O)[nH]c1=O,x,-15%,-17,x
O=C(N/C(=C\c1ccc(Br)cc1)C(=O)N1CCOCC1)c1ccco1,0,-4%,1,15%
CCOC(=O)c1ccccc1NC(=O)C1CSC2(C)CCC(=O)N12 (stereo not given),2,0%,11,2%
CCOC(=O)N1CCC(NS(=O)(=O)c2ccc3c(c2)CCN3C(C)=O)CC1,0,18µM*,-7,0%
Cn1cc([N+](=O)[O-])c(C(=O)NC2CCCC2)n1,2,0%,-9,13%
O=C(CSc1nc2ccccc2c(=O)n1CCC(=O)N1CCN(c2ccccc2)CC1)NCC1CCCO1 (stereo not given),1,-12%,0,0%
S=c1[nH]nc(-c2cccc(Cl)c2)n1Cc1ccccc1,-3,25%,-5,-18%
COc1ccc(CCNC(=O)C(=O)NCC2OCCN2S(=O)(=O)c2ccc(C)cc2)cc1 (stereo not given),1,-16%,3,3%
CC(C)OC(=O)c1c2c(n3ccccc13)C(=O)c1ccccc1C2=O,-12,18µM*,-29,u
O=C(NCc1ccccc1)C1=C[C@@H](c2csc3ccccc23)C[C@@H](OCCCCO)O1,-2,-22%,-6,-7%
CC1(C)CC2CC(C)(CN2/C=N/c2sc3c(c2C#N)CC(C)(C)NC3(C)C)C1 (stereo not given),-7,23µM*,2,-15%
CCOC(=O)C1=CN(Cc2cccc(-c3ccc(Cl)nc3)c2)S(=O)(=O)N(C)C1C (stereo not given),x,u,14,x
N=C1S/C(=C\c2ccc(-c3cccc(Cl)c3)o2)C(=O)N1c1nccs1,5,u,-3,35µM*
C/C(=C\C[Si](C)(C)C)CCC=O,-4,x,x,63µM*
O=C(NNC(=O)c1ccc([N+](=O)[O-])o1)c1ccccc1,-9,-18%,-98*,7%
COc1ccc(OCc2cc(C(=O)NCC(C)Oc3cccnc3)no2)c(Cl)c1 (stereo not given),x,24%,-6,22%
Cc1cc(=O)[nH]c(N/N=C/C2=C(N3CCOCC3)C(=C\c3ccc(Cl)cc3)/CC2)n1,1,-9%,4,40µM*
NC(=O)c1ccccc1NC(=O)CN1CCN(Cc2ccc(Cl)cc2Cl)CC1,0,10µM*,4,0%
Cc1ccc(Nc2nc(-c3ccccc3)c(CC(=O)O)s2)cc1,3,u,17,0%
CCc1ccc(NC(=O)CC2C(=O)N(c3ccc(Cl)cc3)C(=O)N2C2CCCC2)cc1 (stereo not given),x,x,0,x
Cc1ccccc1-c1ccc(/C=C2/SC(N3CCOCC3)=NC2=O)o1,0,8.2µM*,-1,-16%
SMILES,FBPA coupling cs,ELG1 repair inh,Giardia kill,Sfp inh
O=C(NCc1ccccc1)c1ccc(C2SCC(=O)N2Cc2ccccc2)cc1 (stereo not given),-2,16µM*,1,-5%
S=C(c1ccc(-c2ccc(Cl)cc2Cl)o1)N1CCCC1,-4,15%,14,14µM*
Cc1cc(C)c2sc(C)[n+](CCCS(=O)(=O)[O-])c2c1,4,-12%,-2,2.5µM*
O=C(c1cc2nc(-c3ccco3)cc(C(F)(F)F)n2n1)N1CCCCCC1,0,11%,-6,56µM*
COCCC(=O)N1CCC(Oc2ccc(C(=O)N(C)CCCC3CCCC3)cc2)CC1,2,u,-6,14%
CC(C)OC(=O)CC1C(=O)NCCN1C(=S)NC(=O)c1ccc(F)cc1 (stereo not given),-1,6%,-8,-25%
COc1ccc(-c2cc(C(=O)N3CCN(c4ncccn4)CC3)c3ccccc3n2)cc1,x,16µM*,-15,x
CN(NS(=O)(=O)c1ccc(Br)cc1)c1nc(C(F)(F)F)nc2ccccc12,7,21µM*,-9,24%
Cc1occc1C(=O)Nc1sccc1C(N)=O,x,u,-16,1%
Cc1sc(NC(=O)COc2cccc(-n3cnnn3)c2)c(C#N)c1C,-1,u,15,2%
O=S(=O)(N/N=C/c1ccc2c(c1)OCO2)c1ccc(Br)cc1,x,u,-9,4%
O=C(N/N=C/C(Br)=C\c1ccccc1)c1ccc2nc[nH]c2c1,0,u,-13,50µM*
Cc1cc(C)c(CN2CCN(C(=O)Cn3cnc4c(NCc5ccccc5)ncnc43)CC2)c(C)c1,x,1µM*,-28,x
COc1ccc(CN(C(=O)c2snc(C(N)=O)c2N)C(C(=O)NC2CCCC2)c2ccco2)cc1 (stereo not given),1,-5%,3,11%
CCCOc1cc(C)c(S(=O)(=O)NCc2cccs2)cc1C,x,u,-11,x
C=CCC[C@H](Cc1ccc(F)cc1)C(=O)OC[C@@H](Cc1c[nH]c2ccccc12)NC(=O)[C@H](CC=C)CC(=O)N(CCO)Cc1ccccc1,x,16µM*,-17,x
CCc1c(C)sc(NC(=O)C2CCCO2)c1C#N (stereo not given),0,u,2,22µM*
COc1ccc(C(=O)Nc2ccc(Cl)c(S(=O)(=O)N3CCOCC3)c2)cc1,x,9.2µM*,-16,x
O=[N+]([O-])c1ccc(N2CCN(S(=O)(=O)c3ccccc3)CC2)cc1NCCN1CCOCC1,-1,26µM*,13,-24%
CCOC(=O)c1sc2nc3c(SCC(=O)O)cc(C(=O)c4ccccc4O)cn3c(=O)c2c1C,3,11%,-27,1%
CCN(CC(=O)Nc1cc(S(=O)(=O)N2CCCCC2)ccc1C)Cc1ccccc1,x,-3%,20,x
Cn1c(SCC(=O)c2ccccc2)nnc1-c1ccc(O)cc1,5,u,-3,79µM*
CCN(C(=S)Nc1cccnc1)c1ccccc1,0,-2%,9,-20%
O=C(COC(=O)c1ccc(F)cc1F)Nc1cccc(S(=O)(=O)N2CCOCC2)c1,x,7%,-2,x
COCCn1c(=O)c(-c2ccc(OC)cc2)nc2cnc(N3CCOCC3)nc21,3,x,x,21%
OCCN1CCN(C(c2cccs2)c2ccc3cccnc3c2O)CC1 (stereo not given),-12,-7%,x,16µM*
Cc1cc(N/N=C/c2ccc(O)cc2O)nc(-n2nc(C)cc2C)n1,1,23µM*,13,8%
COC(=O)N/N=C/c1cn(CCCOc2ccccc2)c2ccccc12,-1,16µM*,-5,-10%
COc1ccc(-n2c(=S)[nH]c3ccccc32)cc1,3,-3%,1,45µM*
